# Screening results: PubChem, Broad Institute
# Hits are enriched below; roughly 2.2% of the tested compounds scored in any of these assays.
# LGR2 antag: blocks bursicon-induced cAMP signaling via Drosophila LGR2. HEK293 LGR2, CRE-luciferase, bursicon-stimulated, 4 h. 0.35% of 380,000 active. inhibition, % at 9.99 µM;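 active = drop in luminescence signal, shown as inhibition above about 50% in the replicate tests, limit read from the data, passing the limit was not always enough; inconclusive = probably only some replicates passing the limit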;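 note: agonist challenge used bursicon conditioned medium at about half maximal strength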
# EBV LMP1 NFkB: Epstein-Barr LMP1 NF-kappaB reporter inhibition. LMP1-induced NF-kappaB luciferase reporter cells, luminescence. inhibition, % at 12.5 µM. 0.69% of 350,000 active; in the data active = inhibition above about 41%; inconclusive = no clear call, values can overlap the other calls;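 note: 0% = neutral control wells and 100% = reference inhibitor control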
# TRPM1 prom inh: reduces MITF-dependent TRPM1 promoter luciferase signal. SK-MEL-5 TRPM1 promoter luciferase, 24 h. inhibition, % at 12.5 µM. 0.83% of 330,000 active;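 active = mean inhibition across replicates of 60% or more, whatever share of single replicates reaches that level; inconclusive = some that reach 60%, reason not given; inactive = mean inhibition across replicates below 60%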
# PAX8 inh HTS: inhibitors of PAX8 transcriptional activity in RMG-I cells; 1.2% of 360,000 active; inhibition, % at 12.6 µM; RMG-I TPO-luciferase reporter, SteadyGlo, 24 h;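 active = mean replicate inhibition at least 60% with every replicate also reaching 60%; inconclusive = only one of the two criteria is met; inactive = mean below 60% and not all replicates reaching 60%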;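 note: luciferase light reporting Pax8 driven TPO promoter activity; plate controls were median of neutral control wells for no effect and mitoxantrone controls for full effect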
# Shn3 3UTR inh: inhibitors of Schnurri-3 3'UTR reporter in osteoblasts. Clone20 osteoblast Shn3 3'UTR firefly luciferase, 24 h. inhibition, % at 12.5 µM. 0.52% of 360,000 active;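 active = mean inhibition of at least 75% with every replicate also reaching 75%; inconclusive = mean inhibition at least 75% but some replicate below; inactive = mean inhibition below 75%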;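 note: 0% = median of neutral control wells and 100% = pilot-screen positive control compound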
# EWS-Fli inh: inhibitors of EWS/Fli oncoprotein transcriptional activity; A673 NR0B1-luciferase reporter, viability-normalised; 0.67% of 350,000 active; inhibition, % at 12.6 µM;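 active = mean inhibition of at least 50% after viability correction, with every replicate also passing that limit; inconclusive = mean reaches 50% but only one of two replicates passes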;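 note: firefly luciferase signal divided by Alamar Blue viability fluorescence both relative to DMSO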
# * marks the source's active call; other numbers are inactive results; ? = inconclusive; . = no result given.
SMILES,LGR2 antag,EBV LMP1 NFkB,TRPM1 prom inh,PAX8 inh HTS,Shn3 3UTR inh,EWS-Fli inh
CCOC(=O)c1c(CSc2ccccc2)n(C)c2cc(Br)c(OCC(O)CNC(CO)(CO)CO)cc12 (configuration not stated),41,2,90*,-1,0,7
Cc1ccc(S(=O)(=O)Nc2ccc3c(c2)C(=O)N([C@H](C)CO)C[C@@H](C)[C@H](CN(C)S(=O)(=O)c2ccccc2)OCCCC[C@H](C)O3)cc1,-14,.,.,80*,.,3
COC(=O)c1cc(C(=O)N2CCN(c3ccccc3OC)CC2)cc([N+](=O)[O-])c1,25,9,28,47,13,55*
Cc1cnc(NC(=O)CSc2nnc3ncccn23)s1,5,-14,0,-6,-5,-1
COc1ccc(NC(=O)Nc2ccc3c(c2)CC(=O)N([C@@H](C)CO)C[C@@H](C)[C@H](CN(C)Cc2ccc(Oc4ccccc4)cc2)O3)cc1,22,.,.,70*,.,10
CCCNC(=O)[C@H]1[C@H](CO)[C@H]2Cn3c(ccc(-c4ccccc4OC)c3=O)[C@H]2N1C(=O)CC,-2,.,.,3,.,-4
COc1ccc(C(=O)CSc2ccc(-c3ccccc3)nn2)cc1,-22,2,-3,15,-13,.
CN(C)CCCNC(=O)/C(=C\c1ccc(-c2ccc(Br)cc2)o1)NC(=O)c1ccccc1,.,-2,96*,20,-3,39
COc1ccc(C(=O)CCS(=O)(=O)c2ccc(C)cc2)cc1OC,8,-1,-3,96*,-24,-2
COc1cccc(C(=O)Nc2ccc3c(c2)OC[C@@H](C)N(CCc2ccccc2)C[C@H](C)[C@H](OC)CN(C)C3=O)c1,11,.,.,4,.,-4
COc1ccc(NC(=O)Nc2ccc3c(c2)C(=O)N([C@H](C)CO)C[C@H](C)[C@H](CN(C)CC2CCCCC2)OCCCC[C@@H](C)O3)cc1,18,.,.,-8,.,1
Cc1ccc2c(c1)COc1c3ccc(C(=O)O)cc3nn1-2,?,-5,70*,65*,-9,5
COc1cccc(N2CCN(c3ncnc4c3cnn4-c3ccc(C)cc3C)CC2)c1,?,40,68*,102*,91*,48
COc1ccc(-c2cc(C)nc3c(-c4ccccc4)cnn23)cc1,?,-30,-17,-94,-21,2
Cc1cccc(C)c1NC(=O)CNC(=O)C12CC3CC(CC(O)(C3)C1)C2,-4,0,4,-4,-3,-2
C/C=C/c1ccc([C@@H]2[C@H](CO)N(S(C)(=O)=O)C23CN(C(=O)CC)C3)cc1,-7,.,.,6,.,-4
Nc1cc2c(cc1Br)-c1c(C(=O)O)cccc1C2O (configuration not stated),.,23,-14,9,86*,-20
CC(C)N(CCCNC(=O)c1ccc(CS(=O)(=O)c2c(Cl)cccc2Cl)o1)Cc1ccccc1,-12,0,-4,62*,2,3
Cc1noc(C)c1S(=O)(=O)N(C)C[C@H]1Oc2ccc(NC(=O)CCN3CCOCC3)cc2CC(=O)N([C@H](C)CO)C[C@@H]1C,12,.,.,-19,.,.
C[C@H](CO)N1C[C@H](C)[C@@H](CN(C)C(=O)Nc2ccc(F)cc2)Oc2ccc(NC(=O)Cc3cn(C)c4ccccc34)cc2C1=O,6,.,.,27,.,6
C=CCOc1c(Cl)cc(C(=S)N2CCCC2)cc1OCC,2,5,30,43,-2,58*
CO[C@H]1CN(C)C(=O)c2cc(NC(=O)C3CC3)ccc2OC[C@H](C)N(Cc2nccs2)C[C@H]1C,10,.,.,5,.,6
COc1ccc2c3c(n(C)c2c1)[C@H](CO)N(C(=O)c1ccccc1)CC31CN(CC2CC2)C1,-13,.,.,.,.,-6
COCCNC(=O)/C(C#N)=C/C=C/c1ccccc1[N+](=O)[O-],0,-94,51,80*,52,23
N#Cc1c(NC(=O)CSc2ncn[nH]2)sc2c1CCCC2,.,27,73*,.,58,.
SMILES,LGR2 antag,EBV LMP1 NFkB,TRPM1 prom inh,PAX8 inh HTS,Shn3 3UTR inh,EWS-Fli inh
CC(C)N=C(N)N=C(N)Nc1ccc(Cl)cc1,-10,0,1,-11,91*,-9
CCSc1nc(-c2ccc(OC)cc2)cc(-c2ccccc2)c1C#N,.,4,10,.,51,10
C[C@@H]1CN([C@H](C)CO)C(=O)CCCn2cc(nn2)CO[C@H]1CN(C)C(=O)Nc1ccc(-c2cccs2)cc1,-17,-3,.,82*,-22,-7
COc1ccc2c3c(n(C)c2c1)[C@H](CO)N(C)CC31CN(C(=O)CN2CCOCC2)C1,-11,.,.,.,.,-8
C[C@@H]1CN([C@H](C)CO)C(=O)c2cc(-c3ccc(F)cc3)cnc2O[C@H]1CN(C)C(=O)Nc1ccc(F)cc1,-17,.,.,.,.,12
C=CCC[C@H](Cc1ccc(F)cc1)C(=O)OC[C@@H](Cc1c[nH]c2ccccc12)NC(=O)[C@@H](CC=C)CC(=O)N[C@@H](CO)Cc1ccccc1,.,-9,2,78*,18,-2
COC(=O)c1[nH]c2c(c1C)C(=O)CC(c1cccc(OC)c1)C2 (configuration not stated),-7,1,19,82*,2,60*
O=C1Nc2cc(C(=O)NCCCN3CCCC3)ccc2S/C1=C/c1cccc(Cl)c1,6,-38,.,13,3,13
Cc1noc(C)c1S(=O)(=O)N(C)C[C@@H]1OCCCC[C@@H](C)Oc2ccc(NS(=O)(=O)c3ccc(Cl)cc3)cc2C(=O)N([C@@H](C)CO)C[C@H]1C,5,.,.,25,.,6
Cc1ccc(S(=O)(=O)Nc2ccc3c(c2)C(=O)N([C@@H](C)CO)C[C@H](C)[C@@H](CN(C)Cc2ccc(Cl)c(Cl)c2)OCCCC[C@@H](C)O3)cc1,0,.,.,103*,.,12
COc1cccc2c(N/N=C/c3ccc(O)c(O)c3)cc(C)nc12,-18,-10,-23,-55,-25,-47
COc1ccc(-c2noc(CCCC(=O)N3CCN(c4cc(C)ccc4C)CC3)n2)cc1,-44,-25,-63,-173,-50,-53
COc1ccc(NC(=O)C2(C)Cc3c(-c4ccc5c(c4)OCO5)ccnc3O2)cn1 (configuration not stated),-59,.,.,22,-18,64*
C[C@H]1CN([C@@H](C)CO)S(=O)(=O)c2ccc(/C=C/c3ccccc3)cc2O[C@@H]1CN(C)C(=O)Nc1cc(F)ccc1F,-13,.,.,-18,.,-5
COc1ccccc1CNC(=O)C[C@@H]1C[C@@H]2c3cc(NS(C)(=O)=O)ccc3O[C@@H]2[C@H](CO)O1,16,.,.,-16,.,1
C[C@@H]1CN([C@@H](C)CO)S(=O)(=O)c2ccc(C#CC3(O)CCCC3)cc2O[C@@H]1CN(C)C(=O)c1ccncc1,5,.,.,.,.,4
CCCN1[C@@H]2c3ccc(-c4cccc(C(=O)N(C)C)c4)c(=O)n3C[C@@H]2[C@@H](CO)[C@@H]1C(=O)OC,-13,.,.,.,.,-2
C[C@@H]1CCCCO[C@@H](CN(C)Cc2ccc(C(=O)O)cc2)[C@H](C)CN([C@H](C)CO)C(=O)c2cc(NC(=O)Nc3ccc(C(F)(F)F)cc3)ccc2O1,21,.,.,-14,.,2
CCCNC(=O)N1CCN(S(=O)(=O)c2ccc(C)c(C)c2)CC1,.,47*,-6,.,-8,.
COc1ccc(C(CCN2CCOCC2)c2c(OC)cc(OC)c3c(-c4ccccc4)cc(=O)oc23)cc1 (configuration not stated),-1,-2,13,24,22,6
C[C@@H]1CN([C@@H](C)CO)S(=O)(=O)c2ccc(-c3cccnc3)cc2O[C@@H]1CN(C)C(=O)c1ccc2c(c1)OCO2,-6,.,.,9,.,-9
CCOC(=O)c1ccc(NC(=O)c2nc[nH]c2C(=O)NCCNC(=O)c2[nH]cnc2C(=O)Nc2ccc(C(=O)OCC)cc2)cc1,-1,4,100*,-13,88*,60*
CCO[C@H]1OC(C(=O)N2CCN(Cc3ccccc3)CC2)=C[C@@H](c2ccc(C(F)(F)F)cc2)[C@@H]1CCCO,18,2,1,90*,5,4
COCCOC(=O)c1[nH]c2c(c1C)C(=O)CC(c1cccs1)C2 (configuration not stated),-2,5,15,33,-5,61*
